Unmarked numbers belong to inactive results. The source made the active and inactive calls. Calls come from the whole dose curve; as a rule, active = well fitted curve in the direction sought with a large enough effect in the repeat runs; inconclusive = weak or mixed curves; inactive = flat fitted curve, though single readings scatter.
Assay: qHTS assay to test for compound auto fluorescence at 590 nm (red) in HepG2 cells (AID 720674)
Conditions: HepG2 autofluorescence, red 540/590 nm, 1 h; series mostly up to 91.3 µM
Description: U.S. Tox21 Program National Center for Advancing Translational Sciences [NCATS] NIH Chemical Genomics Center [NCGC] U.S. Environmental Protection Agency [EPA] National Institutes of Environmental Health Sciences [NIEHS] National Toxicology Program [NTP] U.S. Food and Drug Administration [FDA] Tox21 Assay Overview: Compound auto fluorescence often interferes with screening of the compound library against various biological targets and signaling pathways. Some of these compounds may have fluorophoric properties. Such properties may interfere with the assay outputs resulting in false positives and/or negatives. To decrease such complications and ensure the compound activities are relevant in terms of biological response, the Tox21 10K compound library was screened for auto fluorescence. From the fluorophores used as reporter signals in our screening assays, the auto fluorescence equivalencies of compounds against three fluorophores have been evaluated: Triamterene, Fluorescein and Rose Bengal sodium for blue, green and red fluorescence, respectively. The fluorescence intensities were measured using Excitation/Emission wavelengths at 405/460nm, 485/535nm and 540/590nm for blue, green and red labels, respectively. This assay includes the red fluorescence data.
Tox21 Assay Protocol Summary: 2,000 HepG2 cells in 5 uL of culture medium (MEM containing 10% FBS) per well were dispensed into black wall/clear bottom 1536-well plates using a Multidrop Combi Dispenser (ThermoFisher Scientific, Waltham, MA). The assay plates were incubated overnight at 37 C to allow cell attachment to the well bottom, followed by the transfer of 23 nL compound or DMSO vehicle by a pintool work station (Kalypsys , San Diego, CA). After the assay plates were incubated for 1 hr at 37 C and 5% CO2, fluorescence intensities in the assay plates were measured by an Envision (PerkinElmer, Shelton, CT) plate reader using three labels for measuring blue, green and red fluorescence at […] 460, 535 and 590 nm respectively.
In the case of Cc1cc2nc3ccc(=[N+](C)C)cc-3sc2cc1N, the outcome is reported as “inactive”.
With O=C(O)c1cccc(O)c1 the outcome was “inactive”.
For COc1cc2ncnc(Nc3ccc(F)c(Cl)c3)c2cc1OCCCN1CCOCC1, the outcome was “inactive”.
For CCC(C)=O, the outcome was “inactive”.
In the case of C/C=C(\C)C(=O)OCCC(C)CCC=C(C)C (stereo not given), the outcome is reported as “inactive”.
For CO[C@H]1C=CO[C@@]2(C)Oc3c(C)c(O)c4c(O)c(c5c(c4c3C2=O)=NC2(CCN(CC(C)C)CC2)N=5)NC(=O)/C(C)=C\C=C/[C@H](C)[C@H](O)[C@@H](C)[C@@H](O)[C@@H](C)[C@H](OC(C)=O)[C@@H]1C, the outcome was “inactive”.
In the case of O=C(NCCCN1CCOCC1)c1ccc(Cl)cc1, the outcome is reported as “inactive”.
In the case of COC(=O)[C@@H]1CC2=CC(=O)CC[C@]2(C)[C@@]23O[C@@H]2C[C@@]2(C)[C@@H](CC[C@@]24CCC(=O)O4)[C@H]13, the outcome is reported as “inactive”.
With CCCCCCCCCCCC[N+](C)(C)CC(=O)[O-] the outcome was “inactive”.
With CC(=O)Nc1ccccc1C the outcome was “inactive”.
Compound C[N+]1(C)CCC(=C(c2ccccc2)c2ccccc2)CC1 has a fluorescence, relative to Rose Bengal of -0.257% [at 18.6 µM].
For Oc1ccc(Nc2ccccc2)cc1, the outcome was “inactive”.
With Nc1nc(Cl)nc2c1ncn2[C@@H]1O[C@H](CO)[C@@H](O)[C@@H]1F the outcome was “inactive”.
With COc1cc2c(cc1OC)-c1cc(=Nc3c(C)cc(C)cc3C)n(C)c(=O)n1CC2 the outcome was “inactive”.
In the case of COCC(O)CO (stereo not given), the outcome is reported as “inactive”.
In the case of ON(Cc1ccccc1)Cc1ccccc1, the outcome is reported as “inactive”.
With CC(C)CCCC(=O)O the outcome was “inactive”.
Work on CC(=O)CC(c1ccc([N+](=O)[O-])cc1)c1c(O)c2ccccc2oc1=O (stereo not given) yielded a fluorescence, relative to Rose Bengal of -0.182% [at 18.6 µM].
With Cc1ccccc1N1C(=O)c2cc(S(N)(=O)=O)c(Cl)cc2NC1C (stereo not given) the outcome was “inactive”.
For CC1CC(O)CC(C)(C)C1 (stereo not given), the outcome was “inactive”.
With CC(C)C(OC(=O)c1ccccc1)C(C)(C)COC(=O)c1ccccc1 (stereo not given) the outcome was “inactive”.
C(=C\c1ccccc1)/CN1CCN(C(c2ccccc2)c2ccccc2)CC1 showed a fluorescence, relative to Rose Bengal of -0.246% [at 18.6 µM].
In the case of C[N+](C)(C)CCOC(N)=O, the outcome is reported as “inactive”.
In the case of CN(C)C(=O)Nc1ccc(Oc2ccc(Cl)cc2)cc1, the outcome is reported as “inactive”.
With CC1CC(=O)NN=C1c1ccc(NCC(C)(C)NCC(O)COc2cc(Cl)ccc2C#N)cc1 (stereo not given) the outcome was “inactive”.
With CCCCCCCCCCOS(=O)(=O)O the outcome was “inactive”.
In the case of CCCOc1ccc(S(=O)(=O)N2CCN(CC)CC2)cc1-c1nc2c(CC)n(Cc3ccccn3)nc2c(=O)[nH]1, the outcome is reported as “inactive”.
For NC(=O)N(O)[C@@H]1C=C[C@H](Oc2cccc(Oc3ccc(F)cc3)c2)C1, the outcome was “inactive”.
For O=C(CCCN1CCN(c2ccc(F)cc2)CC1)NC1c2ccccc2CSc2ccccc21 (stereo not given), the outcome was “inactive”.
For CCOC(=O)c1ccccc1C, the outcome was “inactive”.
For OCCSc1ccccc1, the outcome was “inactive”.
In the case of CCc1cccc(N(C)C(N)=Nc2cccc3ccccc23)c1, the outcome is reported as “inactive”.
With Fc1c(F)c(F)c(Br)c(F)c1F the outcome was “inactive”.
CCn1cc(C(=O)O)c(=O)c2cc(F)c(N3CCNCC3)nc21 showed a fluorescence, relative to Rose Bengal of 0.819% [at 18.6 µM].
In the case of C=CC(C)(C)CC(=O)OC, the outcome is reported as “inactive”.
For CC(N)CN (stereo not given), the outcome was “inactive”.
For Brc1cc(-c2ccc(Br)c(Br)c2Br)cc(Br)c1Br, the outcome was “inactive”.
For Cc1cnc(C)c(C)n1, the outcome was “inactive”.
With O=C1NCCN1 the outcome was “inactive”.
With O=Cc1c(Cl)cccc1Cl the outcome was “inactive”.
% is set by controls: 0 for no effect and ±100 for the full control effect.
